Rows were chosen to be rich in hits. Some 2.4% of all compounds tested hit in one or more screens of this group.
TMEM16A inh – TMEM16A chloride channel inhibitors, primary screen, cell-based, HTS | normalized B-score (activity score, 25-100; higher = stronger inhibition) at 10 µM | HEK293 TMEM16A/YFP iodide influx fluorescence, ionomycin | actives 1.2% (n = 310,000) | Anoctamin-1 (Mus musculus), Q8BHY3;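 active means ratio plate-corrected score three or more library SD toward inhibition, starting fluorescence score within five deviations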;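 further: score derived from kinetic fluorescence span divided by baseline fluorescence per well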
TMEM16A act – TMEM16A chloride channel activators or potentiators, primary screen, cell-based, HTS; B-score at 10 µM; HEK293 TMEM16A/YFP-H148Q/I152L, iodide quench fluorescence; active compounds read low; AID 623877, 2012; actives 0.3% (n = 340,000); Anoctamin-1 (Mus musculus), Q8BHY3;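 active means fluorescence-ratio B-score plate-corrected deviation score at least 3 library SD below zero, with starting fluorescence score within 5 deviations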;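 further: channel opened by trigger with iodide after compound preincubation; score built on the fluorescence ratio of max minus min over baseline; more negative score means more quench and so TMEM16A activation or potentiation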
CHT PAM – CHT positive allosteric modulators, primary screen, cell-based, membrane potential dye, choline EC20 | CHT-expressing cells; active compounds read high; LV-AA mutant CHT in HEK293 cells | B-score at 10 µM | actives 0.49% (n = 310,000) | High affinity choline transporter 1 (Homo sapiens), Q9GZV3 | AID 488977, 2010;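 active means initial fluorescence not abnormally high and integrated response B-score, plate-corrected, over 3 SD above library mean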
Target sequence (Q9GZV3 whole entry, looked up): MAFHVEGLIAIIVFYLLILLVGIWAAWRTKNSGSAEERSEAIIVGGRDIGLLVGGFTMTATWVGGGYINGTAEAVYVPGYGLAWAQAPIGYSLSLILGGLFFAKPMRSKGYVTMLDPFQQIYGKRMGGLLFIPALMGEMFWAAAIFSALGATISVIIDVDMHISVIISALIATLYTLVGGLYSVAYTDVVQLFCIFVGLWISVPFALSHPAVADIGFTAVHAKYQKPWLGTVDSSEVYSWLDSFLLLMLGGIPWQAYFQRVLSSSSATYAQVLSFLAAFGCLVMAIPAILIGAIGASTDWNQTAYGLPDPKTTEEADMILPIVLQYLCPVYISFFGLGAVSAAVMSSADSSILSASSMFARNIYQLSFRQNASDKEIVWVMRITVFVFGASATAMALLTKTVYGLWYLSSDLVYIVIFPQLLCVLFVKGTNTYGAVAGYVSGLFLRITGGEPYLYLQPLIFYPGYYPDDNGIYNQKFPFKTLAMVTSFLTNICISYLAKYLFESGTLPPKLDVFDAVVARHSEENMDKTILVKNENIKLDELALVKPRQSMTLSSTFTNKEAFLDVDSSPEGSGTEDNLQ
CHT block – inhibitors of human choline transporter CHT; High affinity choline transporter 1 (Homo sapiens), Q9GZV3; CHT-expressing cells, membrane potential dye, choline response; active compounds read low; B-score at 10 µM; actives 0.86% (n = 310,000); AID 488975, 2010;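 active means B-score over 3 SD under the library average, and starting fluorescence ratio not unusually high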;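 further: choline stimulus applied at its EC90 after an EC20 pre-addition; B-score computed on integrated fluorescence ratio after choline addition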
CHT inh conf – CHT inhibitors, confirmation, cell-based, membrane potential dye, duplicate; AID 493221, 2011; actives 70% (n = 2,400); shares compounds with CHT block; CHT activity remaining % of control (active compounds read low), % at 10 µM; CHT-expressing cells, choline membrane potential dye; LV-to-AA substituted CHT, HEK293 cells;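 active means choline transporter activity left, mean of duplicates at 10 µM, below buffer-only control mean minus 3 SD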;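 further: depolarization triggered by choline at its EC90 following an EC20 pre-addition; 0% = hemicholinium-3 full block and 100% = buffer-only control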
HEK293 MPD ctr – membrane potential effects in parental HEK293, counter-screen for CHT inhibitor project, cell-based, membrane potential dye | shares compounds with CHT block | choline response; active = decrease or increase beyond buffer ±3SD | membrane potential ratio readout (active if shifted either direction beyond buffer ±3SD; no single direction) at 10 µM | actives 4% (n = 2,400);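 further: parental cells lack the transporter so any hit is non-specific; ratio is peak minus trough fluorescence over baseline after EC90 choline challenge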
* = called active by the depositor; i = inactive; · = no result shown.

SMILES	TMEM16A inh	TMEM16A act	CHT PAM	CHT block	CHT inh conf	HEK293 MPD ctr
CCOC(=O)C1(CCCc2ccccc2)CCN(C(=O)CCCn2cncn2)CC1	i	i	i	-5.02*	i	i
COc1ccc(CNC(=S)NC2CCCC2)cc1	i	i	i	-15*	i	i
CC(C)(C)OC(=O)N1CCC(NC(=O)c2nc[nH]c2C(=O)N2CCN(C(=O)OC(C)(C)C)CC2)CC1	·	i	·	·	·	·
CCOc1ncccc1C(=O)Nc1ccc(S(=O)(=O)Nc2nccs2)cc1	i	i	i	i	·	·
Cc1nc2[nH]c(=S)[nH]c2cc1Br	i	i	i	i	·	·
COc1cc(-c2nnc(SC/C=C/c3ccccc3)n2N)cc(OC)c1OC	i	i	i	-5.23*	67.3%*	i
O=C(NCC1CCCO1)c1cn(-c2ccccc2)nc1-c1ccc(F)cc1 (stereo not given)	i	i	i	i	·	·
O=[N+]([O-])c1ccc(O)c(/C=N/NC2=NS(=O)(=O)c3ccccc32)c1	i	i	i	-5.59*	60.1%*	i
O=C(N/C(=C\c1ccccc1)C(=O)N1CCOCC1)c1ccccc1Cl	i	i	i	i	·	·
Cc1cccc(NC(=O)/C(C#N)=C\c2ccc(C(=O)O)cc2)c1	i	i	i	-6.62*	i	i
CCn1c(SCC(=O)Nc2ccccc2C(=O)OC)nnc1-c1ccoc1C	i	i	i	-5.63*	i	i
CC(C)(C)c1nc2cc(Cl)c([N+](=O)[O-])cc2o1	100*	i	i	-14.2*	i	i
O=C(O)/C(=C\c1ccccc1OC(F)F)Sc1nnc(-c2ccc(F)cc2)o1	i	i	i	-5.65*	30.6%*	i
COc1ccc(NC(C)(C)c2nnnn2-c2c(C)cccc2C)cc1	i	i	i	-5.39*	58.8%*	i
COc1ccc(CC(=O)Nc2ccc(-c3nnc(-c4ccccc4)o3)cc2)cc1OC	i	i	i	i	·	·
COC(=O)c1nc2ccc(N3CCOCC3)cc2c(C)c1C(=O)OC	i	i	i	-5.66*	i	i
N#Cc1c(NC(=O)CSc2ccccn2)oc(-c2ccccc2)c1-c1ccccc1	i	i	i	i	·	·
O=C(Nc1ccc(S(=O)(=O)NC2=NCCCCC2)cc1)c1ccc(Cl)cc1Cl	i	i	i	-12.3*	-7.3%*	i
CC(C)(C)C(=O)N1CCN(c2ncccc2C(F)(F)F)CC1	i	i	i	i	·	·
CC(=O)c1ccc(-n2nnnc2SCC(=O)NNC(=O)c2ccco2)cc1	i	i	i	i	·	·
Cc1c(C)n(CC(O)CN2CCCCCC2)c2ccccc12 (stereo not given)	i	i	i	i	·	·
CCC1CCCCN1S(=O)(=O)c1ccc(NC(=O)c2nc(S(C)(=O)=O)ncc2Cl)cc1 (stereo not given)	i	i	i	-6.44*	12.0%*	i
COc1ccc(N2CC(C(=O)Nc3nnc(SCc4cccnc4)s3)CC2=O)cc1 (stereo not given)	i	i	i	i	·	·
Cc1nn(-c2ccccc2)c2c1C(c1ccncc1)C(C#N)=C(N)O2 (stereo not given)	i	i	i	i	·	·
O=S(=O)(Nc1nc2ccccc2nc1NCC1CCCO1)c1cc(Cl)ccc1Cl (stereo not given)	i	i	i	-5.55*	45.2%*	i
SMILES	TMEM16A inh	TMEM16A act	CHT PAM	CHT block	CHT inh conf	HEK293 MPD ctr
CCOc1cccc(-c2nn(-c3ccccc3)cc2/C=C(/C#N)C(=O)NCCCn2ccnc2)c1	i	i	i	-9.19*	61.2%*	i
CC(=O)Nc1ccc(S(=O)(=O)Nc2ccn(Cc3ccccc3Cl)n2)cc1	·	i	·	·	·	·
Oc1c(Br)cc(Cl)cc1C=Nc1ccccc1Br	i	i	i	-7.12*	67.6%*	i
CC(C)(C)NCc1cccn1-c1sc2c(c1C#N)CCCC2	i	i	i	-6.32*	20.3%*	-16.6*
Cc1ccc(N(CCC#N)C(=O)COC(=O)c2cc(C)oc2C)cc1	·	i	·	·	·	·
Cc1nc2ccccn2c1C(=O)c1ccccc1	i	i	i	i	·	·
Nc1nc(SCC(=O)Nc2ccc3c(c2)OCO3)n[nH]1	i	i	i	-5.06*	i	i
COc1ccc(C(=O)NCCC2=CCCCC2)cc1S(=O)(=O)N1CCOCC1	i	i	i	i	·	·
Cc1ccccc1/C=C/C(=O)NCC(=O)N1CCC(N(C)C2CCCCC2C)CC1 (stereo not given)	i	i	i	-12.7*	21.2%*	i
COc1ccc(CCNC(=O)c2ccc(Cl)nc2)cc1	i	i	i	i	·	·
Cc1cccc(NC(=O)c2ccc(Cl)c(S(=O)(=O)N3CCc4ccccc43)c2)n1	·	i	·	·	·	·
CCc1nnc(NC(=O)c2nc(S(=O)(=O)Cc3ccc(C)cc3)ncc2Cl)s1	i	i	i	-8.3*	31.9%*	i
N#C/C(=C/c1ccc(C(=O)O)cc1)C(=O)Nc1ccccc1	i	i	i	i	·	·
CC[C@H](C)[C@H](NC(=O)OCc1ccccc1)C(=O)OCC(=O)N1CCN(c2ccc(OC)cc2)CC1	·	i	·	·	·	·
Cc1ccc(-n2[nH]c(C)c(/C=N/Nc3ccc([N+](=O)[O-])cc3[N+](=O)[O-])c2=O)cc1C	25*	i	i	-8.38*	35.5%*	i
CCc1nc(N2CCCC(C)C2)c2oc3ccccc3c2n1 (stereo not given)	i	i	i	i	·	·
CN(Cc1ccccc1)c1ccc(C(CC(N)=O)NC(=O)c2ccc(Br)cc2)cc1[N+](=O)[O-] (stereo not given)	25*	i	i	-6.53*	70.2%*	i
Cc1cccn2c(CNCC3OCCc4ccccc43)c(C(=O)N3CCCCC3)nc12 (stereo not given)	i	i	i	-6.57*	48.2%*	-13.2*
Cc1ccc(S(=O)(=O)NC(C)C(=O)Nc2ccc3c(c2)OCO3)cc1 (stereo not given)	i	i	i	-9.02*	i	i
CC1CCN(C(=O)CCCOc2cc(=O)n(C)c3ccccc23)CC1	i	i	i	-5.94*	68.6%*	i
